Bioassay records from PubChem.
NPSR antagonist: antagonists of human neuropeptide S receptor cAMP signaling; Q6W5P4; CHO-NPSR cells, cAMP TR-FRET, antagonist mode; Potency, µM (titrated, usually from 38.3 µM), most hits filed as inhibitors; 220,000 compounds, 1% hits; AID 1461; note: nearly all actives have a fitted effect of over 50% in size
Target sequence (Q6W5P4 whole entry, looked up): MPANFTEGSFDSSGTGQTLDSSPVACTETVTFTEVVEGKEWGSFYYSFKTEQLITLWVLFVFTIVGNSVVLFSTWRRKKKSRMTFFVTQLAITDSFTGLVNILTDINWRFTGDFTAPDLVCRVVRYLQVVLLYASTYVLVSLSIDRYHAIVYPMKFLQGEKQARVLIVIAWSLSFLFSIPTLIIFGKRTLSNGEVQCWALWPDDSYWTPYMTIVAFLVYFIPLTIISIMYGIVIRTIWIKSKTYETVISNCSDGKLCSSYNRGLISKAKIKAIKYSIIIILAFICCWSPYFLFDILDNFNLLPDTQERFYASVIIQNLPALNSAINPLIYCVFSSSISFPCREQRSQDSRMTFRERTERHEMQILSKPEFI
Tau fluor cs: counter-screen for tau fibril formation inhibitors. tau K18 P301L Alexa594 fluorescence, heparin fibrillization. Potency, µM (top dose mostly 57.7 µM). 280,000 compounds, 0.93% hits. AID 1463; note: nearly all actives have a fitted effect of over 55% in size
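Human K18 P301L tau (15 uM unlabeled plus 0.24 uM Alexa 594-labeled, final) in 100 mM sodium acetate pH 7 was mixed with compound and 20 uM heparin and incubated 6 hr at 37 C.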
Luc counter: counter-screen: inhibitors of Kinase-Glo firefly luciferase | Kinase-Glo luciferase, ATP luminescence, 8 min | Potency, µM (series often up to 38.3 µM), hits mostly inhibitors | 200,000 compounds, 0.28% hits | AID 1379; note: nearly all actives have a fitted effect of over 60% in size
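Compound is pinned into ATP-containing buffer (10 uM ATP, imidazole pH 7.2, 7 mM MgCl2). Kinase-Glo luciferase reagent is then added. Light output is recorded following an 8-min room-temperature incubation.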
Tau fibril ThT: tau fibrillization inhibition (ThT binding); Potency, µM (titrated, usually from 57.4 µM), usual class: inhibitors; AID 1460; 270,000 compounds, 2.1% hits; recombinant tau K18 P301L (four-repeat tau fragment), heparin-induced fibrillization, ThT fluorescence; P10636; note: nearly all actives have a fitted effect of over 55% in size
Target sequence (P10636 561-689 P618L limits assumed): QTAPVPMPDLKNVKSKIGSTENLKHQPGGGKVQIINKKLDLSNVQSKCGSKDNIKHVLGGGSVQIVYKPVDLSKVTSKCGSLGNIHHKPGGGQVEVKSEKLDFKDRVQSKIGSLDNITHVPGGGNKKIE
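Recombinant human tau K18 fragment […] carrying P301L, 15 uM unlabeled plus 0.24 uM Alexa 594-labeled, was fibrillized with 20 uM heparin in 100 mM sodium acetate pH 7 for 6 hr at 37 C; 30 uM ThT fluorescence read after 1 hr.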
Tau fibril FP: blocks human tau fibril formation measured by polarization; 280,000 compounds, 0.39% hits; P10636; Potency, µM (doses to about 57.7 µM), hits mostly inhibitors; K18 P301L tau heparin fibrillization, Alexa594 FP, 6 h; note: nearly all actives have a fitted effect of over 55% in size
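Steps: dispense K18 P301L tau (15 uM plus 0.24 uM Alexa 594 tracer, final) in pH 7 sodium acetate; add compound; add heparin (20 uM final); incubate 6 hr, 37 C; add ThT (30 uM final); after 1 hr ambient, read FP.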
A number is an active result; [ ] = another dose, or the depositor's remark. Hits are enriched below; roughly 3.3% of the tested compounds scored in any of these assays. Calls come from the whole dose curve; as a rule, active = well fitted curve in the direction sought with a large enough effect; inconclusive = small, poorly fitted or top-dose-only effect, or another doubt; inactive = no such curve, though single readings can be large; an effect the other way counts as inactive or inconclusive.

Results for CCCOC(=O)c1ccc(NC(=O)/C=C/c2cccs2)cc1 ?
NPSR antagonist: inactive; Tau fluor cs: 14µM[quencher]; Luc counter: inactive; Tau fibril ThT: inactive; Tau fibril FP: inconclusive

What do the screens show for `Cc1cc(NC(=O)N2CC=C(c3c[nH]c4ccccc34)CC2)ccc1Br`?
Tau fluor cs: 13µM[quencher]; Tau fibril ThT: 7.9µM; Tau fibril FP: inactive

How did Cc1occc1C(=O)Nc1ccc2c(c1)OCO2 do in these assays?
NPSR antagonist: inactive; Tau fluor cs: inactive; Luc counter: inconclusive; Tau fibril ThT: inactive; Tau fibril FP: inactive

What do the screens show for `CCCNC(=O)c1c[nH]c2ccc(S(=O)(=O)N(C)c3ccc(OCC)cc3)cc2c1=O`?
NPSR antagonist: inconclusive; Tau fluor cs: inconclusive; Luc counter: inactive; Tau fibril ThT: inactive; Tau fibril FP: 14µM

What do the screens show for `CCCC(=O)Nc1c2c(nc3ccccc13)N(c1ccccc1)CC2`?
NPSR antagonist: inactive; Tau fluor cs: inactive; Tau fibril ThT: inactive; Tau fibril FP: inactive

What do the screens show for `CN=c1scc(-c2ccccc2F)n1/N=C/c1ccc(O)c(O)c1O`?
NPSR antagonist: inactive; Tau fluor cs: 25µM[quencher]; Luc counter: 11µM; Tau fibril ThT: 14µM; Tau fibril FP: inconclusive

Results for CN(c1ccc(Cl)cc1)c1cc(=O)n(C)c2ccccc12 ?
NPSR antagonist: inactive; Tau fluor cs: inactive; Luc counter: inactive; Tau fibril ThT: inconclusive; Tau fibril FP: inconclusive

Results for O=C(Nc1ccc(F)cc1)Nc1ccc(N2CCCC2)c(S(=O)(=O)Nc2ccccc2Cl)c1 ?
NPSR antagonist: 10µM; Tau fluor cs: 2.8µM[quencher]; Luc counter: inactive; Tau fibril ThT: inactive; Tau fibril FP: inconclusive

Results for NCCCc1ccc2oc3ccccc3c2c1 ?
Luc counter: inactive[7.66 µM]

How did CCOC(=O)c1c(NC(=O)CSc2nnnn2-c2ccc(OC)cc2)sc(C)c1C do in these assays?
NPSR antagonist: inactive; Tau fluor cs: inactive; Luc counter: inactive; Tau fibril ThT: 32µM; Tau fibril FP: inconclusive

What do the screens show for `S=C(NNc1ccnc2cc(Cl)ccc12)Nc1ccc(Cl)cc1Cl`?
NPSR antagonist: inactive; Tau fluor cs: 4µM[quencher]; Tau fibril ThT: 4µM; Tau fibril FP: inconclusive

Results for C[N+]1=C(/C=C/Nc2ccccc2Cl)C(C)(C)c2ccccc21 ?
NPSR antagonist: inactive; Tau fluor cs: inconclusive; Luc counter: inactive; Tau fibril ThT: 28µM; Tau fibril FP: inconclusive

What do the screens show for `O=C1OC(/C(=C\Nc2cc(Cl)ccc2O)[N+](=O)[O-])c2ccccc21` (stereo not drawn)?
NPSR antagonist: inactive; Tau fluor cs: inactive; Luc counter: inactive; Tau fibril ThT: inconclusive; Tau fibril FP: inactive

What do the screens show for `O=C(COc1ccccc1)OCc1csc(Nc2ccccc2)n1`?
NPSR antagonist: inactive; Tau fluor cs: inconclusive; Luc counter: inactive; Tau fibril ThT: inconclusive; Tau fibril FP: inactive

How did COc1ccc(NC(=O)c2ccc(NCCCN3CCOCC3)c([N+](=O)[O-])c2)cc1 do in these assays?
NPSR antagonist: inactive; Tau fluor cs: inactive; Luc counter: inactive; Tau fibril ThT: 16µM; Tau fibril FP: inactive

Results for CCCc1cc(C(=O)Cc2ccc(C(=O)OCC)o2)c(O)cc1O ?
NPSR antagonist: inactive; Tau fluor cs: inconclusive; Luc counter: inactive; Tau fibril ThT: inconclusive; Tau fibril FP: inactive

How did COC(=O)c1c(-c2cccs2)csc1NC(=O)c1ccc(C(C)C)cc1 do in these assays?
Tau fluor cs: inactive; Tau fibril ThT: inconclusive; Tau fibril FP: inconclusive

How did CCOC(=O)CSc1nc2cc(OC)c(OC)cc2c2nc(-c3ccccc3)nn12 do in these assays?
Tau fluor cs: inactive; Tau fibril ThT: inactive; Tau fibril FP: inactive

What do the screens show for `COc1ccccc1OCc1nc2ccccc2[nH]1`?
NPSR antagonist: inactive; Tau fluor cs: inactive; Luc counter: inactive; Tau fibril ThT: inactive; Tau fibril FP: inactive

How did C=CC[n+]1c(-c2ccc(Cl)cc2Cl)csc1Nc1c(C)n(C)n(-c2ccccc2)c1=O do in these assays?
NPSR antagonist: inactive; Tau fluor cs: inactive; Luc counter: inactive; Tau fibril ThT: inconclusive; Tau fibril FP: inactive

Results for Cc1ccc(C)c(CSc2cn(CCNC(=O)c3cccs3)c3ccccc23)c1 ?
Tau fluor cs: 8.91µM[quencher]; Tau fibril ThT: inconclusive; Tau fibril FP: inactive

What do the screens show for `Cc1cc(C)c(S(=O)(=O)ON2C(=O)c3ccccc3C2=O)cc1C`?
NPSR antagonist: inactive; Tau fluor cs: inactive; Luc counter: inactive; Tau fibril ThT: inconclusive; Tau fibril FP: inconclusive

What do the screens show for `Cc1ccccc1OCc1ccc(-c2nc(C#N)c(N3CCN(c4ccccc4)CC3)o2)o1`?
Tau fluor cs: inactive; Tau fibril ThT: inactive; Tau fibril FP: inactive

How did Cc1ccccc1CNC(=O)C1CCCCN1S(=O)(=O)c1ccc(F)cc1 (stereo not drawn) do in these assays?
Tau fluor cs: inactive; Tau fibril ThT: inactive; Tau fibril FP: inactive

Results for COc1cccc(-n2nnnc2S(C)(=O)=O)c1 ?
NPSR antagonist: 10µM; Tau fluor cs: inactive; Luc counter: inactive; Tau fibril ThT: inconclusive; Tau fibril FP: inconclusive

What do the screens show for `COc1cccc(-c2nn(-c3ccccc3)cc2C(=O)Nc2nccs2)c1`?
NPSR antagonist: inactive; Tau fluor cs: inconclusive; Luc counter: inactive; Tau fibril ThT: inactive; Tau fibril FP: 28µM

How did CCOC(=O)N1CCc2c(sc3c2C(=O)NC(c2ccc(C(=O)OC)cc2)N3)C1 (stereo not drawn) do in these assays?
Tau fluor cs: inactive; Tau fibril ThT: inconclusive; Tau fibril FP: inactive

What do the screens show for `CCCC(=O)NC1=C(C#N)C2(CCCC2)Cc2ccccc21`?
NPSR antagonist: inactive; Tau fluor cs: inactive; Luc counter: inactive; Tau fibril ThT: inactive; Tau fibril FP: inactive

What do the screens show for `O=C(O)c1ccccc1C(=O)Nc1ccc(-n2ccc(C(F)(F)F)n2)cc1`?
NPSR antagonist: inactive; Tau fluor cs: inactive; Tau fibril ThT: inactive; Tau fibril FP: inactive

Results for O=C(Nc1ccc(Cl)cc1)Nc1ccccc1NS(=O)(=O)c1cccs1 ?
NPSR antagonist: inactive; Tau fluor cs: 14µM[quencher]; Luc counter: inactive; Tau fibril ThT: inconclusive; Tau fibril FP: inconclusive

How did Nc1c(C(=O)Nc2ccccc2)c2nc3ccccc3nc2n1-c1ccc(O)cc1 do in these assays?
NPSR antagonist: inactive; Tau fluor cs: 14µM[quencher]; Tau fibril ThT: inconclusive; Tau fibril FP: inconclusive

What do the screens show for `Cc1ccc(C)c(CN2C(=O)c3ccccc3S(=O)(=O)c3ccc(C(=O)N4CCOCC4)cc32)c1`?
Tau fluor cs: inactive; Tau fibril ThT: inactive; Tau fibril FP: inactive
